Data as given in publication PMC4336329 (PLoS ONE, 2015).
Out of some 310,000 compounds screened, about 14,000 (4.5%) showed an effect of 50% or more. The effect is printed as a negative number. This is one part of a sample in which strong results are shown more often than they occur.

biological target: human ether-à-go-go-related gene (hERG) potassium channel (human, UniProt Q12809); test: primary screen, population patch clamp on CHO cells stably expressing hERG; higher = less effect of the substance
Sequence (Q12809 whole entry, looked up): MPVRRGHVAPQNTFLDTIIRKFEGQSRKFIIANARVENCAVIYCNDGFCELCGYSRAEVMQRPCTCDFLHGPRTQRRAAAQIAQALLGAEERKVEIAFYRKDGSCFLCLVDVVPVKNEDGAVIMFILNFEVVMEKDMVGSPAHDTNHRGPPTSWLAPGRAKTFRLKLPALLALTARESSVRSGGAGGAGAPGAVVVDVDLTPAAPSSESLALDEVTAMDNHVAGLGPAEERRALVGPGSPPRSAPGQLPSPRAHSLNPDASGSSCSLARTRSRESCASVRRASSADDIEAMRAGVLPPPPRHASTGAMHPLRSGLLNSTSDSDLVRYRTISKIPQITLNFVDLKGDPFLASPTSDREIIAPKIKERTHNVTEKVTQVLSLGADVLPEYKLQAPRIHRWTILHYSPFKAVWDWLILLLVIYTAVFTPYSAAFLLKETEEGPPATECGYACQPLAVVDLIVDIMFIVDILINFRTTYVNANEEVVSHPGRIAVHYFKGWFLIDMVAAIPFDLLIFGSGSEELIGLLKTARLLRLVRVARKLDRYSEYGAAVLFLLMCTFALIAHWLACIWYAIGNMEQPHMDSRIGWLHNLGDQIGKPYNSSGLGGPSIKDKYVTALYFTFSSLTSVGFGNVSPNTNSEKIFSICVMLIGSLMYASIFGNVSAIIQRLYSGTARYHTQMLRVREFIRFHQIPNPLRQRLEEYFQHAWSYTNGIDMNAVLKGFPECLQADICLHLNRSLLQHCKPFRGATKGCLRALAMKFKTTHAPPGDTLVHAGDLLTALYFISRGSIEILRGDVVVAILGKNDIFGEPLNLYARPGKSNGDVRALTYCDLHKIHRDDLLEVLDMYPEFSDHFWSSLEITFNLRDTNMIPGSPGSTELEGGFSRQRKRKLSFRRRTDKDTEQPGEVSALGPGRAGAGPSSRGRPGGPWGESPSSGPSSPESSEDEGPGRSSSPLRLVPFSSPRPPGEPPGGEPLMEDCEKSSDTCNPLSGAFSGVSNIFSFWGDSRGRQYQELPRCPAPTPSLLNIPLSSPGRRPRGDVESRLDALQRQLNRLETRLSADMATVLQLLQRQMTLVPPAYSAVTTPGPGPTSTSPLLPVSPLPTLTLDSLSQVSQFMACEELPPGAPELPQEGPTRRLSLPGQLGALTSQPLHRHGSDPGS
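Note: peak tail current of the secondary pulse compared with the same well before compound.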

Compared with `CC(=O)c1c(C)[nH]c(C(=O)Nc2cc(S(=O)(=O)N3CCCCC3)ccc2C)c1C`, `O=C1CCCC(O)=C1N=Nc1ccc(S(=O)(=O)N2CCOCC2)cc1` is lower in “hERG current change (%, negative = inhibition) at 10uM” value: 2.24% for the first, 2.06% for the second.

Compared with `CC(=O)O[C@@H]1/C=C/[C@](C)(O)C[C@@H](C)C/C=C/[C@H]2[C@H](O)C(C)=C(C)[C@H]3[C@H](Cc4ccccc4)NC(=O)[C@@]123`, `CCCN1CCC(Oc2cccc(C(=O)NCCc3ccccc3)c2)CC1` is lower in “hERG current change (%, negative = inhibition) at 10uM” value: -15.4% for the first, -66% for the second.

Compared with `Cl.Oc1ccc(CC2CC3CCN2CC3)cc1O` (stereo not shown), `CCCN1CCC(NC(=O)c2cccc(Oc3ccccc3)c2)CC1` is lower in “hERG current change (%, negative = inhibition) at 10uM” value: 12.7% for the first, -51.9% for the second.

Compared with `COc1ccc(NC(=O)Nc2cccc(Cl)c2Cl)c(OC)n1`, `CCSc1nsc(NC(=O)Nc2ccc(F)cc2F)n1` is higher in “hERG current change (%, negative = inhibition) at 10uM” value: 3.16% for the first, 24.1% for the second.

Going from `O=C(Cc1cccs1)N/N=C\c1ccc(O)cc1` to `CC(=O)N(C)c1ccc(N=Cc2c(O)ccc3ccccc23)cc1`, the “hERG current change (%, negative = inhibition) at 10uM” value falls from 14.5% to -20.9%.

First: CC(C)(C)N1CC(c2nc3ccccc3n2CCOc2ccccc2)CC1=O (stereo not shown)
Second: COc1ccc(C2(O)CCN(CCCCOc3ccccc3)CC2)cc1
The “hERG current change (%, negative = inhibition) at 10uM” value of the first is higher: -26.1% for the first, -70.6% for the second.

Compared with `CCc1ccc2nc(N(CCN(C)C)C(=O)c3ccc4ccccc4c3)sc2c1.Cl`, `Cc1ccc2nc(N(CCN(C)C)C(=O)c3ccc4ccccc4c3)sc2c1.Cl` is higher in “hERG current change (%, negative = inhibition) at 10uM” value: 0.369% for the first, 15.9% for the second.

Going from `Cc1ccc2nc(N(CCCN(C)C)C(=O)c3ccc(S(=O)(=O)N(C)C)cc3)sc2c1.Cl` to `Cc1ccc2nc(N(CCCN(C)C)C(=O)c3ccc4ncsc4c3)sc2c1`, the “hERG current change (%, negative = inhibition) at 10uM” value falls from -42.1% to -61.4%.

Compared with `CCc1ccc2nc(N(CCN(C)C)C(=O)c3ccc4ncsc4c3)sc2c1.Cl`, `Cc1cccc2sc(N(CCCN(C)C)C(=O)c3ccc4ncsc4c3)nc12` is higher in “hERG current change (%, negative = inhibition) at 10uM” value: -60.6% for the first, -45% for the second.

Compared with `O=C(CCNC(=O)c1ccc([N+](=O)[O-])cc1)NC1CCCCCC1`, `O=C(Cn1ncc2c3ccccc3n(Cc3ccccc3)c2c1=O)NC1CCCC1` is higher in “hERG current change (%, negative = inhibition) at 10uM” value: -25.3% for the first, 10.1% for the second.

First: CC(C)(C)NC(=O)C(c1cccs1)N(C(=O)c1csnn1)c1cccc(F)c1 (stereo not shown)
Second: O=C(NCCc1csc(-c2cccnc2)n1)c1cccs1
The “hERG current change (%, negative = inhibition) at 10uM” value of the first is lower: -7.68% for the first, -5.91% for the second.

Compared with `O=S(=O)(c1ccc(Cl)s1)N1CCc2ccccc2C1`, `CS(=O)(=O)N(CC(=O)N1CCN(c2ccc(F)cc2)CC1)c1cccc(Cl)c1` is lower in “hERG current change (%, negative = inhibition) at 10uM” value: 7.13% for the first, -49.9% for the second.

Going from `NC(=S)Nc1cc(Cl)cc(Cl)c1` to `Oc1ccc(Br)cc1-c1cc(-c2ccc(Cl)cc2)n[nH]1`, the “hERG current change (%, negative = inhibition) at 10uM” value falls from 17.1% to 7.99%.

First: CC(C)NC(=O)CCS(=O)(=O)c1ccc(Br)s1
Second: CS(=O)(=O)c1ccc(-c2cccc(NC(=O)COc3ccc(Cl)cc3)c2)nn1
The “hERG current change (%, negative = inhibition) at 10uM” value of the first is higher: 16.1% for the first, 6.7% for the second.

Compared with `COc1ccc(/C=N/NC(=O)c2cccc([N+](=O)[O-])c2)cc1OS(=O)(=O)c1ccc(C)cc1`, `Cn1cc(/C=C(\C#N)C(=O)Nc2cccc([N+](=O)[O-])c2)c2ccccc21` is higher in “hERG current change (%, negative = inhibition) at 10uM” value: -16.1% for the first, 28.4% for the second.

Going from `COCc1cc(OC(=O)N(C)C)nc2c1c(C)nn2C` to `CC(C)c1csc2nc3n(c(=O)c12)CCCCC3`, the “hERG current change (%, negative = inhibition) at 10uM” value falls from -9.48% to -10.7%.

Compared with `O=C(CNC(=O)C12CC3CC(CC(C3)C1)C2)N/N=C\c1ccco1`, `COc1ccc(NC(=O)C2C3C=CC4(O3)C2C(=O)N(CCN2CCCCC2C)C4C(=O)NC2CCCC(C)C2C)cc1` (stereo not shown) is lower in “hERG current change (%, negative = inhibition) at 10uM” value: 5.05% for the first, -22.4% for the second.

Compared with `Cc1cc(OC(C)C(=O)NCC2CCC(C(=O)O)CC2)c2c(C)cc(=O)oc2c1` (stereo not shown), `COc1ccc(F)cc1C(=O)C1CCCN(C(=O)c2ccc(C(C)=O)s2)C1` (stereo not shown) is lower in “hERG current change (%, negative = inhibition) at 10uM” value: 24.5% for the first, -4.71% for the second.

First: O=C(NC1CC1)c1cccc(Oc2ccccc2)c1
Second: CN1CCC(NC(=O)c2cccc(Oc3ccccc3)c2)CC1
The “hERG current change (%, negative = inhibition) at 10uM” value of the first is higher: 1.52% for the first, -8.93% for the second.

First: COc1cc(OC)cc(C(=O)NNC(=O)CCCOc2ccccc2)c1
Second: COc1cc(OC)cc(C(=O)NCCOc2ccccc2)c1
The “hERG current change (%, negative = inhibition) at 10uM” value of the first is lower: -18.4% for the first, -17.6% for the second.

Going from `COCCNC(=O)c1cccc(OC2CCN(Cc3cccc(SC)c3)CC2)c1` to `COCCNC(=O)c1cccc(OC2CCN(Cc3cccc(C(C)=O)c3)CC2)c1`, the “hERG current change (%, negative = inhibition) at 10uM” value rises from -35.2% to 6.74%.

First: COCC(C)N1CCC(Oc2ccc(C(=O)NCc3ccccn3)cc2)CC1 (stereo not shown)
Second: COCC(C)N1CCC(Oc2cccc(C(=O)NCCc3ccccc3)c2)CC1 (stereo not shown)
The “hERG current change (%, negative = inhibition) at 10uM” value of the first is higher: 13.1% for the first, -66.3% for the second.

Going from `COc1cc(OC)cc(C(=O)NC2CCN(CCCOc3ccccc3)CC2)c1` to `COCCNC(=O)c1cccc(OC2CCN(Cc3ccccc3C)CC2)c1`, the “hERG current change (%, negative = inhibition) at 10uM” value rises from -70.2% to 6.34%.

Going from `COc1cccc(OCCCCN2CCCCC2)c1` to `c1ccc(OCCCCN2CCOCC2)cc1`, the “hERG current change (%, negative = inhibition) at 10uM” value falls from -8.36% to -14.5%.

Compared with `COC(=O)c1ccc(N=C(c2ccccc2)c2c(O)n(C)c(=O)n(C)c2=O)cc1`, `Cc1cccc(C)c1-n1c(SCC(=O)N2CC(=O)Nc3ccccc32)nc2ccccc2c1=O` is lower in “hERG current change (%, negative = inhibition) at 10uM” value: 6.79% for the first, -0.373% for the second.

Going from `C#CCN1C(=O)C(O)(CC(=O)/C=C/C=C/c2ccccc2)c2ccccc21` (stereo not shown) to `O=[N+]([O-])c1ccccc1CNCCCCO`, the “hERG current change (%, negative = inhibition) at 10uM” value falls from 21.6% to -3.05%.

First: Cc1ccc(Sc2ncnc3onc(C)c23)cc1
Second: Cc1noc2ncnc(Sc3ccc(Cl)cc3)c12
The “hERG current change (%, negative = inhibition) at 10uM” value of the first is lower: 4.79% for the first, 16.3% for the second.

Going from `Cc1noc2ncnc(Sc3ccc(Br)cc3)c12` to `Cc1cc(C(=O)N2CCCC(N3CCN(c4cccc(C(F)(F)F)c4)CC3)C2)no1` (stereo not shown), the “hERG current change (%, negative = inhibition) at 10uM” value rises from -50.8% to -2.14%.

Going from `CCn1cc(C(=O)N2CCCC(N3CCN(c4cccc(C(F)(F)F)c4)CC3)C2)cn1` (stereo not shown) to `O=C(c1ccoc1)N1CCCC(N2CCN(c3cccc(C(F)(F)F)c3)CC2)C1` (stereo not shown), the “hERG current change (%, negative = inhibition) at 10uM” value falls from -29.2% to -55.5%.

Compared with `Cc1cc(C(=O)N2CCCC(N3CCN(c4cccc(C(F)(F)F)c4)CC3)C2)n[nH]1` (stereo not shown), `Cc1cnc(C(=O)N2CCCC(N3CCN(c4cccc(C(F)(F)F)c4)CC3)C2)cn1` (stereo not shown) is higher in “hERG current change (%, negative = inhibition) at 10uM” value: -53.2% for the first, -39.7% for the second.

Going from `O=C(c1ccsc1)N1CCCC(N2CCN(c3cccc(Cl)c3)CC2)C1` (stereo not shown) to `O=C(c1ccoc1)N1CCCC(N2CCN(c3cccc(Cl)c3)CC2)C1` (stereo not shown), the “hERG current change (%, negative = inhibition) at 10uM” value rises from -47.1% to -41.3%.

Going from `Cc1occc1C(=O)N1CCCC(N2CCN(c3cccc(C(F)(F)F)c3)CC2)C1` (stereo not shown) to `O=C(c1ccsc1)N1CCCC(N2CCN(c3cccc(C(F)(F)F)c3)CC2)C1` (stereo not shown), the “hERG current change (%, negative = inhibition) at 10uM” value falls from -38.9% to -64.2%.

First: O=C(c1cc[n+]([O-])cc1)N1CCCC(N2CCN(c3cccc(C(F)(F)F)c3)CC2)C1 (stereo not shown)
Second: O=C(c1cccs1)N1CCCC(N2CCN(c3cccc(C(F)(F)F)c3)CC2)C1 (stereo not shown)
The “hERG current change (%, negative = inhibition) at 10uM” value of the first is higher: -6.27% for the first, -68.4% for the second.

`Cc1nnsc1C(=O)N1CCCC(N2CCN(c3cccc(C(F)(F)F)c3)CC2)C1` (stereo not shown) was tested, and the “hERG current change (%, negative = inhibition) at 10uM” value was -26.8%.
